# Laboratory results taken from PubChem BioAssay AID602256 (National Center for Advancing Translational Sciences (NCATS), 2012).
# Records with an inconclusive call do not appear. Unmarked numbers belong to inactive results. Calls of active or inactive are those of the source. The call rests on the fitted dose curve; in most records, active means well fitted curve in the direction sought with a large enough effect; inconclusive means small, poorly fitted or top-dose-only effect, or another doubt; inactive means no such curve, though single readings can be large or run the other way.
# Target: Relaxin receptor 1 (Homo sapiens) (UniProt Q9HBX9)
# Experiment: qHTS Assay for Agonists of the Relaxin Receptor RXFP1: RXFP1 SAR
# Settings: HEK293T-RXFP1 cAMP TR-FRET, 30 min; efficacy: stronger effect = higher value
# Source text: The relaxin hormone is involved in the variety of biological functions in normal tissues and diseases. The role of relaxin is well-established in female reproduction and parturition, mammary gland and endometrial development, maintenance of myometrial quiescence during pregnancy. Relaxin signaling through its G protein-coupled receptor (GPCR) RXFP1 results in ECM remodeling through regulation of collagen deposition, cell invasiveness, proliferation and overall tissue homeostasis. […] Recombinant human relaxin (rhRlx) is currently being tested in clinical trials as a protective agent in congestive heart failure, in treating severe preeclampsia, and as an anti-fibrotic agent in systemic sclerosis. Upon relaxin binding RXFP1 activation leads to the activation of adenylate cyclase (AC) via Gs. cAMP will activate PKA, which phosphorylates many signaling proteins. Thus, detection of cAMP increase is an easy and reliable indication of relaxin receptor activation. To screen for agonists of the relaxin receptor, a HEK293T cell line stably transfected with RXFP1 was used. RXFP1 activation was assayed by changes in cAMP levels as detected with a time-resolved fluorescence energy transfer (TR-FRET) cAMP detection kit. NIH Chemical Genomics Center [NCGC] NIH Molecular Libraries Probe Production Centers Network [MLPCN] MLPCN Grant: R03 MH085705-01A1 Assay Submitter (PI): Alexander Agoulnik
# This is a cell-based assay for cAMP second messenger response to screen for agonists of the RXFP1 receptor. The assay was conducted in the presence of a PDE4 inhibitor (Ro 20174). The cells were lysed and the cAMP levels were measured with a TR-FRET cAMP kit. Presence of cAMP in the cell lysate disrupts binding between the cryptate-labeled anti-cAMP and d2-labeled cAMP pair, leading to a decrease in the TR-FRET signal. Data were normalized to the controls for basal activity (buffer only) and 100% activity (29 nM porcine relaxin). The EC50 values were determined from concentration-response data modeled with the standard Hill equation 1536-well assay protocol for the HEK293 RXFP1 cAMP assay: (1) Add 3 ul HEK293 RXFP1 cell culture. 2000 cells/well in DMEM/F12, 10% FBS, 1x Pen/Strep (dispensed offline with MultiDrop Combi). (2) Incubate 16-24 hr at 37C, 5% CO2. (3) Add 1 ul 400uM Ro20174 in DPBS, 0.05% BSA, 0.005% Tween 20. (3) Add 23 nl compounds in DMSO solution. Final concentration was 0.5 - 58 uM. (4) Incubate 30 min at 37C, 5% CO2. (5) Add 1 ul cAMP-d2 in lysis buffer (HTRF cAMP HiRange kit, CisBio). (6) Add 1 ul anti-cAMP antibody-cryptate in lysis buffer (HTRF cAMP HiRange kit, CisBio). (7) Incubate 30 min at room temperature. (6) Detect the assay plate in a ViewLux plate reader (PerkinElmer) with Ex=320 nm, Em1=615 nm and Em2=665 nm. Keywords: relaxin, RXFP1, RXFP2, G-protein coupled receptor, cAMP, agonist, high throughput screening, MLSMR, MLSCN, NIH Roadmap, qHTS and NCGC
# Sequence of Relaxin receptor 1 (Homo sapiens) (Q9HBX9 whole entry, looked up): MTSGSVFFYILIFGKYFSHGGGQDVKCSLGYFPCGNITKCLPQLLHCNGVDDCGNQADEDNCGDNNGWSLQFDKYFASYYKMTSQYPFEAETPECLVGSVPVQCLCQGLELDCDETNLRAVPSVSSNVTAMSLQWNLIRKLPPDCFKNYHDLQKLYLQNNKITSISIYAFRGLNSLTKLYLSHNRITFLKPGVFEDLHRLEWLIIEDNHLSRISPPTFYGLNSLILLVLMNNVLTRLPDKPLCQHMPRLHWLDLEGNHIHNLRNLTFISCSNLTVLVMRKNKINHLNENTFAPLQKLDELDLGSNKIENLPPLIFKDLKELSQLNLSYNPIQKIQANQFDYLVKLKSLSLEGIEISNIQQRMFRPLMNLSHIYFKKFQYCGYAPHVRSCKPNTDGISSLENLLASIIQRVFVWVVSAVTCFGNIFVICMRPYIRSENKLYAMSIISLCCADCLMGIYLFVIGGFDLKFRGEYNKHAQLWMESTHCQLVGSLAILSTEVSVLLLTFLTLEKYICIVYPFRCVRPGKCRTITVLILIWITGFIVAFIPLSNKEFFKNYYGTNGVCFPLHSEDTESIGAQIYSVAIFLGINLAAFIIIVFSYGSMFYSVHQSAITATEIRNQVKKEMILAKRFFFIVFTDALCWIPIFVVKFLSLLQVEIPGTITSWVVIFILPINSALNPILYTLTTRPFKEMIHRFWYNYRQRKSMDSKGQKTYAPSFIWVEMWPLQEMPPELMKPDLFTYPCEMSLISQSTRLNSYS
Structure (SMILES),Potency,efficacy
O=C(Nc1cccc(Cl)c1)c1ccccc1NC(=O)C1CCCCC1,3340 nM (active),
COc1ccccc1C(=O)N(C)c1ccccc1C(=O)Nc1cccc(C(F)(F)F)c1,,-2.4%
COc1ccccc1-c1ccccc1C(=O)Nc1cccc(C(F)(F)F)c1,,-3.31%
O=C(Nc1cccc(C(F)(F)F)c1)c1ccccc1NC(=O)C1CC1,8380 nM (active),
CCCCC(=O)Nc1ccccc1C(=O)Nc1cccc(C(F)(F)F)c1,5290 nM (active),
CCOc1ccccc1S(=O)(=O)Nc1ccccc1C(=O)Nc1cccc(S(=O)(=O)C(F)(F)F)c1,,-2.44%
O=C(Nc1cccc(C(F)(F)F)c1)c1ccccc1NC(=O)C1CCCC1,2360 nM (active),
O=C(NCc1cccc(C(F)(F)F)c1)c1ccccc1NC(=O)C1CCCCC1,,4.71%
CC(C)Oc1ccccc1C(=O)Nc1ccccc1C(=O)Nc1cccc(C(F)(F)F)c1,471 nM (active),
CCC(CC)C(=O)Nc1ccccc1C(=O)Nc1cccc(C(F)(F)F)c1,5290 nM (active),
O=C(Nc1cccc(S(=O)(=O)C(F)(F)F)c1)c1ccccc1NC(=O)c1ccccc1OCC(F)(F)F,66.6 nM (active),
O=C(Nc1cccc(-c2ccccc2C(F)(F)F)c1)c1ccccc1NC(=O)C1CCCCC1,2650 nM (active),
O=C(Nc1cccc(S(=O)(=O)C(F)(F)F)c1)c1ccccc1NC(=O)C1CCCCC1,1060 nM (active),
COc1ccccc1C(=O)Nc1ccccc1C(=O)Nc1cccc(C(F)(F)F)c1,334 nM (active),
